The target of assay [1] is T1, Aurora kinase A (Homo sapiens) (UniProt O14965).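 Note: values are mean percent inhibition.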
T1 sequence (whole entry): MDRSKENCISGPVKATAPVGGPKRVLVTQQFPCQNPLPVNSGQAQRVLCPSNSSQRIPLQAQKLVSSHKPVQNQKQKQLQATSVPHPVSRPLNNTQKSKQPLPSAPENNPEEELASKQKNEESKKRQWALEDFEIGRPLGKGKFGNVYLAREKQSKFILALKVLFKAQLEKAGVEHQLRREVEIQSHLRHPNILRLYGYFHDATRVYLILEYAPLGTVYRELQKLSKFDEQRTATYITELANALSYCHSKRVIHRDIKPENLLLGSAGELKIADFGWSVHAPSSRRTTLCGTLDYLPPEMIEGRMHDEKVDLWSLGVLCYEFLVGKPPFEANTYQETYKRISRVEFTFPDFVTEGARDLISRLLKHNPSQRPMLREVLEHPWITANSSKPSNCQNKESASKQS
To be noted: at 1 µM.

Assay [2] deals with Aurora kinase B (Homo sapiens) (UniProt Q96GD4). As to conditions: at 0.1 µM.
Assay [3] shares this target. As to conditions: at 1 µM.
Assay [4] has as its target T2, Aurora kinase C (Homo sapiens) (UniProt Q9UQB9).
T2 sequence (whole entry): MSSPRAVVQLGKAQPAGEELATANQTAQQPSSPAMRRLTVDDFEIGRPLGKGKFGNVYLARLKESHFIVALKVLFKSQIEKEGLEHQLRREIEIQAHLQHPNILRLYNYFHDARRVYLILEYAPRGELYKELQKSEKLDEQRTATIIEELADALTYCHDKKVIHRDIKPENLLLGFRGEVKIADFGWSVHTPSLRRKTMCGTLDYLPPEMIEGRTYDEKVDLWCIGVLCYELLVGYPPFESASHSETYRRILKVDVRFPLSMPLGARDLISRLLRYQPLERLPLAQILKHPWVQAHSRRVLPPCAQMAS
As to conditions: at 0.1 µM.

The target of assay [5] is T2, Aurora kinase C (Homo sapiens). To be noted: at 1 µM.
In assay [6] the target is Serine/threonine-protein kinase 10 (Homo sapiens) (UniProt O94804). As to conditions: at 0.1 µM.
Assay [7] has the same target. To be noted: at 1 µM.
Assay [8] deals with T3, Mitogen-activated protein kinase kinase kinase kinase 2 (Homo sapiens) (UniProt Q12851).
T3 sequence (whole entry): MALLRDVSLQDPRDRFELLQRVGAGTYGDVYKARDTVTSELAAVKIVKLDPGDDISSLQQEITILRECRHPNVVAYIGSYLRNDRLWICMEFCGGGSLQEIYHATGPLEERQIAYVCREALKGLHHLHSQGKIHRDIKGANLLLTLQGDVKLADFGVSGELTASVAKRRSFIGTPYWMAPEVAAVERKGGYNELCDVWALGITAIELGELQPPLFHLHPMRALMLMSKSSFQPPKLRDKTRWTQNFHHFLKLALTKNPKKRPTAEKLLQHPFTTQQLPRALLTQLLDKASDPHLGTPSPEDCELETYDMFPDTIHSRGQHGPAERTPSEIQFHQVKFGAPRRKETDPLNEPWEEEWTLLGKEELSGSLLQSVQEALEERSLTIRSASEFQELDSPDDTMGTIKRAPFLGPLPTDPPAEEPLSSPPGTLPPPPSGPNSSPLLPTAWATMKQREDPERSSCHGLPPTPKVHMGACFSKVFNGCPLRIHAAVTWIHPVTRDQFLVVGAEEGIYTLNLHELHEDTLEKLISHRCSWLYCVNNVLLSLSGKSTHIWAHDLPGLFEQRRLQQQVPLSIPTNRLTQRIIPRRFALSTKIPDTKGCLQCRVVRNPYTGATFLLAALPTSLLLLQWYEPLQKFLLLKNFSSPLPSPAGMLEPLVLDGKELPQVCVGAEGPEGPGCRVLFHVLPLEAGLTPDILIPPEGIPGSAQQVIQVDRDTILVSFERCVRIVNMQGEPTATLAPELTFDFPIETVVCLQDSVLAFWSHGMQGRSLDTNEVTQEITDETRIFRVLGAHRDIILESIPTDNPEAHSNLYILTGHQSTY
To be noted: at 0.1 µM.

Assay [9] deals with T3, Mitogen-activated protein kinase kinase kinase kinase 2 (Homo sapiens). As to conditions: at 1 µM.
Assay [10] addresses Mitogen-activated protein kinase kinase kinase kinase 4 (Homo sapiens) (UniProt O95819). To be noted: at 0.1 µM.
Assay [11] shares this target. As to conditions: at 1 µM.
Assay [12] concerns the target Dual specificity mitogen-activated protein kinase kinase 1 (Homo sapiens) (UniProt Q02750). As to conditions: at 0.1 µM.
The target is the same in assay [13]. As to conditions: at 1 µM.
Assay [14] has as its target Misshapen-like kinase 1 (Homo sapiens) (UniProt Q8N4C8). As to conditions: at 0.1 µM.
Assay [15] shares this target. To be noted: at 1 µM.
In assay [16] the target is T4, Serine/threonine-protein kinase 4 (Homo sapiens) (UniProt Q13043).
T4 sequence (whole entry): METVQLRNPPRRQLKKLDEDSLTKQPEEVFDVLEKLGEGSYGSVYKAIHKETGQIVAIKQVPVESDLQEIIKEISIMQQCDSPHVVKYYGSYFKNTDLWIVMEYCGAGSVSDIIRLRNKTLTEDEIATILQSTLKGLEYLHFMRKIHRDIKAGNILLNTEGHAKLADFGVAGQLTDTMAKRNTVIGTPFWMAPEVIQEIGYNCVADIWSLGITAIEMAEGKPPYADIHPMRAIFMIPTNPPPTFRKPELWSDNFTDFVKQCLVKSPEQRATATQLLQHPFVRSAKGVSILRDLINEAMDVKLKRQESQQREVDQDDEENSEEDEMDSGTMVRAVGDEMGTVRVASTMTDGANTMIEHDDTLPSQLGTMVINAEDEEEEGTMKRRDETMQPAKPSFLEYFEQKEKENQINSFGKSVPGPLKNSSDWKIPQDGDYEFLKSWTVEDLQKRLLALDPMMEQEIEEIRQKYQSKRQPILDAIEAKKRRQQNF
To be noted: at 0.1 µM.

In assay [17] the target is T4, Serine/threonine-protein kinase 4 (Homo sapiens). To be noted: at 1 µM.
Assay [18] has as its target T5, Serine/threonine-protein kinase 3 (Homo sapiens) (UniProt Q13188).
T5 sequence (whole entry): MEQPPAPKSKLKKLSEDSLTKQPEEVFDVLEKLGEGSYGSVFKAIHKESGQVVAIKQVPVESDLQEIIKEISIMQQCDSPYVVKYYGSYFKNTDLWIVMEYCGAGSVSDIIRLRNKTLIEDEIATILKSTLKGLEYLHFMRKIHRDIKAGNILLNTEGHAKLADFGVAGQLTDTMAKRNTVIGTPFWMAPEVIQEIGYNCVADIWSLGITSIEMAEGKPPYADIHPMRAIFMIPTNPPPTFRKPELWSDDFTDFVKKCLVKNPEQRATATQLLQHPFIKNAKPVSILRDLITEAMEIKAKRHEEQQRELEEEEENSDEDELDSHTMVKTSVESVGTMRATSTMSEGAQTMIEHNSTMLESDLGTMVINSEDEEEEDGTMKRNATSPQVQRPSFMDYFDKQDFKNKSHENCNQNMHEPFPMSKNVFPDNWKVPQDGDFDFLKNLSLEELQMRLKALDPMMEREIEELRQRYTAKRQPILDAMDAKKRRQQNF
As to conditions: at 0.1 µM.

For assay [19], the target named is T5, Serine/threonine-protein kinase 3 (Homo sapiens). As to conditions: at 1 µM.
Assay [20] concerns the target Serine/threonine-protein kinase 26 (Homo sapiens) (UniProt Q9P289). As to conditions: at 0.1 µM.

“And” between values parts separate entries of the source, which are not always exact repeats. Equal values may be shown once.

As usually defined, the inhibition is the change of the read-out against control, counted positive when it falls.

Serine/threonine-protein kinase 10 (Homo sapiens), sequence (O94804 whole entry, looked up): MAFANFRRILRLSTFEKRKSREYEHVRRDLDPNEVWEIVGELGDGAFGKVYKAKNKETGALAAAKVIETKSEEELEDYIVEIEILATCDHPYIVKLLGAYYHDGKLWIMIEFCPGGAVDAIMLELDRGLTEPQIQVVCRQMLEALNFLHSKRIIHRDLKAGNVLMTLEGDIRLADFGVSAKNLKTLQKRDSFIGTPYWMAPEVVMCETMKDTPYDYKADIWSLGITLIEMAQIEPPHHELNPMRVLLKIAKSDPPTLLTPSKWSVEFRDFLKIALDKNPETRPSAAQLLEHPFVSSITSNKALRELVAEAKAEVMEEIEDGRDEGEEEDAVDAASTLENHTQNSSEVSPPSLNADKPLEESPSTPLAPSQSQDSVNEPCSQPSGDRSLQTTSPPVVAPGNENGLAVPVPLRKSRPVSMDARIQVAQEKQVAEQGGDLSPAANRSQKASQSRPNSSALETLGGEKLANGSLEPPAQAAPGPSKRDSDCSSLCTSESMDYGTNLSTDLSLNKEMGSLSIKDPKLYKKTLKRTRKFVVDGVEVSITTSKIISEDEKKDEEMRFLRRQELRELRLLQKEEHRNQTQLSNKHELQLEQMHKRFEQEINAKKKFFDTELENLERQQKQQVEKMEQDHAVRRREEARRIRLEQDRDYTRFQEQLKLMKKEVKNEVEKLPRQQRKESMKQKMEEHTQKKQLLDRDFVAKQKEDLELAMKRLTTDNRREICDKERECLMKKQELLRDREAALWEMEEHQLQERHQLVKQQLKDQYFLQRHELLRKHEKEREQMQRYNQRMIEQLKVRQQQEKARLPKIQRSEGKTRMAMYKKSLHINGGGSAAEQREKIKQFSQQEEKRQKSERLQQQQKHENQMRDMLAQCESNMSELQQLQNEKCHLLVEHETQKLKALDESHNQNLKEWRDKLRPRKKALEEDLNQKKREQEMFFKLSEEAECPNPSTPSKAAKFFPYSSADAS
Aurora kinase B (Homo sapiens), sequence (Q96GD4 whole entry): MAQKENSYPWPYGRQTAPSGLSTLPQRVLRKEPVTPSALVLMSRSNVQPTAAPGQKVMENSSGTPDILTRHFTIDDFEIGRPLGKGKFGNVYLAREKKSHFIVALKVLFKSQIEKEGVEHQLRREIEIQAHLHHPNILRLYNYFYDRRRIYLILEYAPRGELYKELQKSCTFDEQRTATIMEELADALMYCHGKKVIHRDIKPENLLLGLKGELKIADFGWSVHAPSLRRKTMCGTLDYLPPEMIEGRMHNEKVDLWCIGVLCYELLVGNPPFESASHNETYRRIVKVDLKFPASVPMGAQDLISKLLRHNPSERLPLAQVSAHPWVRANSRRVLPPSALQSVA
Dual specificity mitogen-activated protein kinase kinase 1 (Homo sapiens), sequence (Q02750 whole entry): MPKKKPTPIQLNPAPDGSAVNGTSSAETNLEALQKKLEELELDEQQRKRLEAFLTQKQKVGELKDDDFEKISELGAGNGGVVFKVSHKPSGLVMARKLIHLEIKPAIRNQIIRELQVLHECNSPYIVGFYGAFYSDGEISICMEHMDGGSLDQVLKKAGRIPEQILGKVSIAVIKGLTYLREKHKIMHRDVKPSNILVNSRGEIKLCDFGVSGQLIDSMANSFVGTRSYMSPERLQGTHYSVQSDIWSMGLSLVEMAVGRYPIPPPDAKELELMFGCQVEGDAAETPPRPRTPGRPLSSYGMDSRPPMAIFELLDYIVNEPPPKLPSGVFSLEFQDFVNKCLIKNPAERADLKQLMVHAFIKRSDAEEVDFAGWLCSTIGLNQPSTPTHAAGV
Misshapen-like kinase 1 (Homo sapiens), sequence (Q8N4C8 whole entry, looked up): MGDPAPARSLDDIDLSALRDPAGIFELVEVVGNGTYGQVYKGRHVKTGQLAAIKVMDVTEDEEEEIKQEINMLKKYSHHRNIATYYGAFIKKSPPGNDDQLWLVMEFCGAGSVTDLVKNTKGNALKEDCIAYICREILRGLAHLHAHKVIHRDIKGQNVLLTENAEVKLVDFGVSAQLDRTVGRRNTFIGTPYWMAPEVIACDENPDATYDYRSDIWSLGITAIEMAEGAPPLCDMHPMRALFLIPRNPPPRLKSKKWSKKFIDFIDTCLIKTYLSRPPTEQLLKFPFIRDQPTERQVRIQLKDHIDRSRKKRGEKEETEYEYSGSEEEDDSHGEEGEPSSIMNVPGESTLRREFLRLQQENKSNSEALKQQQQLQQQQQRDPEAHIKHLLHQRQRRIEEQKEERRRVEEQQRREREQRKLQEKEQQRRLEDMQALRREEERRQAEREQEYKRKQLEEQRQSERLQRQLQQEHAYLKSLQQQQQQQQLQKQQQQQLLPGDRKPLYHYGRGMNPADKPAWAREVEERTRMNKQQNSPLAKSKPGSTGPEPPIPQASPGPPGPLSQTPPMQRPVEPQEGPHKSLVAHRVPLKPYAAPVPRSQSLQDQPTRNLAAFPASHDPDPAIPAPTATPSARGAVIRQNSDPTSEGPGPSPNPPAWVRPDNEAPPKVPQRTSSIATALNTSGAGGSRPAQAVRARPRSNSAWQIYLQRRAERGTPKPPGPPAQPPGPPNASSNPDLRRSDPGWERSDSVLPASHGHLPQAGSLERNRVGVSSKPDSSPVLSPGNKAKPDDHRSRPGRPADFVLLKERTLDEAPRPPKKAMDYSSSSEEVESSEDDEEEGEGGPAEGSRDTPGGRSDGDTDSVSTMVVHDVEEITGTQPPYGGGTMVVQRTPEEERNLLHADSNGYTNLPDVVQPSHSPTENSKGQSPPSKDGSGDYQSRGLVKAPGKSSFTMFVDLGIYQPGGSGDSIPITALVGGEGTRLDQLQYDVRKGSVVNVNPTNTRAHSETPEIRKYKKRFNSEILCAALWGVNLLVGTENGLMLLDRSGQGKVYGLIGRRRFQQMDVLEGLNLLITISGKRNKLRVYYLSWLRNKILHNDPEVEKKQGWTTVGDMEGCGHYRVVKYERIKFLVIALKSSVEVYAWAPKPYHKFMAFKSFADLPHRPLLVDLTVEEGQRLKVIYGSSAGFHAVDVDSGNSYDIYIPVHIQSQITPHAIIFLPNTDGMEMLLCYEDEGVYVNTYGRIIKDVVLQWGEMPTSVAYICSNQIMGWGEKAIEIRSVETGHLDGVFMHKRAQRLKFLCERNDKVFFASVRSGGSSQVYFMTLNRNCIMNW
Serine/threonine-protein kinase 26 (Homo sapiens), sequence (Q9P289 2-416 limits assumed): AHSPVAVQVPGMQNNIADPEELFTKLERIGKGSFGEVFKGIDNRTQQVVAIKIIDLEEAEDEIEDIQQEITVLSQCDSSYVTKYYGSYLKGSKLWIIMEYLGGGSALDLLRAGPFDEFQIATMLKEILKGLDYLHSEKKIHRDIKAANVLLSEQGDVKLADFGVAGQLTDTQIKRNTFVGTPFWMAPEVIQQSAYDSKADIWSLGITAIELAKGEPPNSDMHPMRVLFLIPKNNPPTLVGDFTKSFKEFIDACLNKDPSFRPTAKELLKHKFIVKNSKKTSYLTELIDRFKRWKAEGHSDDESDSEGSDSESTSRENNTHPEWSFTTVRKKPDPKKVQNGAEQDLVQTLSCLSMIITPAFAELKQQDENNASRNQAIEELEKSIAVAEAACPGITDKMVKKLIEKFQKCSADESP
Mitogen-activated protein kinase kinase kinase kinase 4 (Homo sapiens), sequence (O95819 2-1239 limits assumed): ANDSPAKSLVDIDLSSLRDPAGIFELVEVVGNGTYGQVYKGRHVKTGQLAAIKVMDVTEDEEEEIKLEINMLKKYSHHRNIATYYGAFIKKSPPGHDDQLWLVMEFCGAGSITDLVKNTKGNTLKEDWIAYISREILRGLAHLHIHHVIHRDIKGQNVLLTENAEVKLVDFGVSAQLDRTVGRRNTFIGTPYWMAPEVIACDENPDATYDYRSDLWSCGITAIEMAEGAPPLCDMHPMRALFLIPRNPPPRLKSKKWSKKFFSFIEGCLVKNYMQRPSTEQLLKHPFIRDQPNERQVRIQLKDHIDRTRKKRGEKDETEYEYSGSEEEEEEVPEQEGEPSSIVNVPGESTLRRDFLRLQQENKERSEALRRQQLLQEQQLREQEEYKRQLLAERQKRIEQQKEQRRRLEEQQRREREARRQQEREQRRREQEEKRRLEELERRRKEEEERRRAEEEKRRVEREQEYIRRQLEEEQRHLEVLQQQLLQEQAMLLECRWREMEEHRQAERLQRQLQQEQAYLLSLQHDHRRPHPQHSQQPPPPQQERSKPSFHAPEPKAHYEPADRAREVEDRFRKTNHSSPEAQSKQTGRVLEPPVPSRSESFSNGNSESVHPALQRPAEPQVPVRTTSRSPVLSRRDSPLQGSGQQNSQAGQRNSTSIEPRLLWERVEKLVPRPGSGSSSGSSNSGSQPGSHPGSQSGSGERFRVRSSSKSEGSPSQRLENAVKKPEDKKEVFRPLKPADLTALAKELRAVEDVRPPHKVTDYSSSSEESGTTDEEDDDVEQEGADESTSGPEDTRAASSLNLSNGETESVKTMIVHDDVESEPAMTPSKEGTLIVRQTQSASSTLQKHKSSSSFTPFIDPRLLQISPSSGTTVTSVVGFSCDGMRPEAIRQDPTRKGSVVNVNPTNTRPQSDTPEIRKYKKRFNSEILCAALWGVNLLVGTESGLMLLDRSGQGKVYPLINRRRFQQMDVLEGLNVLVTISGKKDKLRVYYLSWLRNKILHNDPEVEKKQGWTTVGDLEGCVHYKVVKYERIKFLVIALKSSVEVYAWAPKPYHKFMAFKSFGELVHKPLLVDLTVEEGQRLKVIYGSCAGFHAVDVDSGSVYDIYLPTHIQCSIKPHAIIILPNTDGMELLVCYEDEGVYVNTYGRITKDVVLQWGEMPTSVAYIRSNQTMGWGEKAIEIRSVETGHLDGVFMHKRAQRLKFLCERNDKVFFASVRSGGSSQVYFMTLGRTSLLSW

Turning to `O=C(O[C@H]1CN[C@H](C#Cc2cc3ncnc(Nc4ccc5c(cnn5Cc5ccccc5)c4)c3s2)C1)N1CCOCC1`, the inhibition amounted to 3.44% in [1]; 0.76% in [2]; 11.1% in [3]; 2.11% in [4]; 27.6% in assay [5]; 0.93% in assay [6]. Besides, the inhibition was 7.07% in assay [7]; 0.52% in assay [8]; 2.14% in assay [9]; -0.91% in [10]; 2.37% in [11]; -0.35% in assay [12]. Moreover, the inhibition is -0.55% in [13]; -0.37% in assay [14]; 1.62% in [15]; 2.4% in [16]; 4.54% in assay [17]; 1.56% in assay [18]. In addition, the inhibition came to 5.49% in assay [19] and 0.75% in assay [20].
Consider `NS(=O)(=O)c1ccc(N/N=C2\C(=O)Nc3ccc(C(=O)NCc4ccncc4)cc32)cc1`, for which the inhibition in [1] is 54.9%; in [2], 3.41%; in assay [3], 11%; in assay [4] it was 1.92%; in assay [5], 14.6%; in assay [6], 4.56%. Further, the inhibition in [7] was found to be 9.47%; in assay [8], 0.75%; in [9], 4.07%; in assay [10], 11.2%; in [11], 46.5%; in assay [12], 15.6%. The inhibition in [13] came to 57.6%; in assay [14], 9.67%; in assay [15] it was 39.4%; in [16], 36.8%; in [17], 76.1%; in assay [18], 31.2%. For the same compound, the inhibition in [19] was found to be 72%; in assay [20], 0.05%.
Turning to `Cc1ccc(-c2cc3c(NC(=O)C4CC4)ncnc3o2)cc1`, the inhibition in [1] came to 15.8%; in assay [2], 5.78%; in assay [3], 17.5%; in assay [4] it was 2.4%; in [5] it was 19.2%; in assay [6], 2.34%. Further, the inhibition in assay [7] was 15.1%; in [8] it was 0.9%; in [9], 2.12%; in [10], 6.07%; in assay [11] it was 8.27%; in assay [12], 3.02%. Also, the inhibition in assay [13] stood at 3.21%; in [14] it was 6.35%; in assay [15], 8.16%; in [16], 6.14%; in assay [17], 7.49%; in assay [18] it was 5.64%. The values for the inhibition in [19] and in assay [20] were 4.87% and -2.57%, respectively.
Regarding `O=C(Nc1n[nH]c2nnc(-c3cccnc3)cc12)C1CC1`, the inhibition in [1] is 0.07%; in [2], 0.12%; in [3], 3.67%; in assay [4], -1.84%; in [5] it was 3.75%; in [6] it was -0.21%. The inhibition in assay [7] stood at 0.78%; in [8], 0.63%; in [9], 1.06%; in assay [10], 3.78%; in assay [11] it was 20.3%; in assay [12] it was 0.74%. Also, the inhibition in [13] is 3.42%; in [14] it was 1.29%; in [15] it was 13.1%; in [16], -0.95%; in [17], -0.48%; in assay [18], -2.99%. The inhibition in assay [19] is -0.37%; in assay [20] it was 0.94%.
Consider `Fc1ccc(Nc2nccc(-c3c(-c4ccc(C(F)(F)F)cc4)nn4ncccc34)n2)cc1F`, for which the inhibition in [1] was found to be 14.1%; in assay [2], 4.71%; in assay [3], 4.62%; in assay [4], 2.92%; in assay [5], 12.9%; in assay [6] it was 3.37%. Moreover, the inhibition was found to be 0.68% in [7]; 0.94% in [8]; 1.77% in assay [9]; 5.44% in [10]; 2.77% in assay [11]; 3.85% in assay [12]. The inhibition amounted to 3.88% in assay [13]; 6.5% in assay [14]; 4.38% in assay [15]; 6.25% in [16]; 7.23% in assay [17]; 6.51% in assay [18]. For the same compound, the inhibition in assay [19] is 5.09%; in [20], -0.69%.
Take `CS(=O)(=O)CCNCc1ccoc1-c1ccc2ncnc(Nc3ccc(OCc4ccccc4)cc3)c2c1`: the inhibition was 5.63% in assay [1]; 0.11% in [2]; 8.33% in assay [3]; 3.25% in [4]; 9.46% in [5]; -0.07% in assay [6]. The inhibition in assay [7] was 3.99%; in assay [8], 1.72%; in assay [9], 1.42%; in assay [10] it was 0.34%; in assay [11], 4.29%; in [12], 1.46%. Also, the inhibition in assay [13] is 2.49%; in assay [14], 1.28%; in assay [15] it was 2.65%; in assay [16], 1.95%; in [17], 2.79%; in assay [18] it was 2.37%. Besides, the inhibition in [19] was 3.29%; in assay [20], -1.84%.
Turning to `Nc1ncnc2occ(-c3ccc(NC(=O)Nc4cc(C(F)(F)F)ccc4F)cc3)c12`, the inhibition in assay [2] was 24.4% and 17.3%; in assay [3], 69.9% and 55.9%; in [4] it was 13.4% and 13.3%; in [5], 92.5% and 68.8%; in assay [6] it was 25% and 20.8%; in assay [7] it was 69.2% and 63.1%. The inhibition is 35.8% and 34.4% in assay [8]; 66.3% and 65.5% in assay [9]; 7.35% and 0.68% in [10]; 22.3% and 6.15% in assay [11]; 1.15% and -1.72% in assay [12]; 2.3% and 0.44% in assay [13]. Further, the inhibition was 6.26% and -2.13% in [14]; 19.9% and 2.27% in assay [15]; 4.27% and -2.54% in assay [16]; 8.75% and 0.44% in assay [17]; 4.42% and -3.89% in assay [18]; 6.36% and -2.2% in assay [19]. Moreover, in [20], the inhibition was 0.12% and -0.14%.

These data come from ChEMBL document CHEMBL1961873, “Compounds: GSK PKIS; Assays: Nanosyn kinase panel” (2012).
